Our source for the composite z-score and z-score values is PubChem BioAssay.

The test system of assay [1] is Wnt5a (protein binding on small-molecule microarray). Kind of assay: small molecules binding Wnt5a protein – biophysical, small-molecule microarray, 635/667 nm fluorescence, primary screen (AID 1142).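 Further: fluorescence read at 667 nm with signal to noise per printed feature.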 The following applies: 635 nm fluorescence, higher = more signal.
Assay [2] can be described thus: ATP-based viability of Huh7 replicon cells – cell-based, CellTiter-Glo luminescence, basal, 48 h, cytotoxicity control for HCV replication inhibitor project, primary screen (AID 1143).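 Further: Huh7 hepatoma cells carrying a hepatitis C replication reporter with no stimulus; test concentration not given here.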 The following applies: higher = more signal, called active from +8 up or from −8 down.
The nature of assay [3]: Pseudomonas biofilm growth suppression – PAO1 strain, BacTiter-Glo luminescence, LB-PBS, primary screen (AID 1144). The following applies: P. aeruginosa PAO1 biofilm, 12 h, higher = more signal.
The nature of assay [4]: basal CRE-LacZ reporter activity in PC12 – cell-based, unstimulated, primary screen (AID 1145). As to conditions: no forskolin, luminescence, 4.5 h, higher = more signal, called active from +8 up or from −8 down.
Assay [5] can be described thus: forskolin-driven CRE-LacZ activity in PC12 – cell-based, CRE-LacZ reporter, forskolin-stimulated, primary screen (AID 1146).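 Further: PC12 cells with 6xCRE LacZ reporter stimulated by forskolin 10 µM; beta-galactosidase reporter signal reflecting CREB driven transcription.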 As to conditions: luminescence, 4.5 h, higher = more signal, called active from +8 up or from −8 down.
For assay [6], the target named is Streptavidin (Streptomyces avidinii) (UniProt P22629). Kind of assay: compounds binding control protein streptavidin – biophysical, small-molecule microarray, 635/667 nm fluorescence, artefact control for SMM compound annotation, primary screen (AID 1147).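 Further: signal reflects streptavidin binding to arrayed compounds as a control protein.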 As to conditions: higher = more signal.
Assay [7] can be described thus: probe aInhba binding on compound microarray – biochemical, small-molecule microarray, 635/667 nm fluorescence, primary screen (AID 1148).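 Further: score merges 667nm spot fluorescence with signal-to-noise for antibody binding to printed compounds.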 As to conditions: higher = more signal.
In assay [8] the target is Torsin-1A (Homo sapiens) (UniProt O14656). The assay can be described thus: TOR1A wild-type binding on microarray – cell lysate, small-molecule microarray, lysate, 635/667 nm, primary screen (AID 1149). The following applies: COS7 hTOR1A-WT lysate, 635 nm fluorescence, higher = more signal.
Assay [9] shares this target. The assay can be described thus: torsin A mutant lysate binding on microarrays – cell lysate, small-molecule microarray, COS7 lysate, 635/667 nm fluorescence, primary screen (AID 1150).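 Further: score pools 667 nm emission and signal to noise measuring lysate protein binding.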 As to conditions: COS7 hTOR1A mutant lysate, 635 nm fluorescence, higher = more signal.
Assay [10] deals with Sonic hedgehog protein (Shh). Kind of assay: Sonic hedgehog microarray binding compounds – biochemical, small-molecule microarray, 635/667 nm fluorescence, primary screen (AID 1151).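 Further: Shh protein binding to compounds spotted on small-molecule microarray slides; score combines spot fluorescence intensity with signal-to-noise across triplicate slides.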 The following applies: 635 nm fluorescence, higher = more signal.
The nature of assay [11]: optical density shifts of acrAB sulA E. coli – strain DRC41, OD650, 48 h, E. coli filamentation inducer project, primary screen (AID 1152).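 Further: E. coli MC1000 strain DRC41 lacking acrAB efflux pump and sulA.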 The following applies: higher = more signal, called active from +8 up or from −8 down.
Assay [12] in a line: probe aLefty1 binding on compound microarray – biochemical, small-molecule microarray, 635/667 nm fluorescence, primary screen (AID 1153).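 Further: score merges spot fluorescence with signal-to-noise ratio from the scanned slide images.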 The following applies: higher = more signal.
A short description of assay [13]: plasmodial surface anion channel blockers, osmotic lysis – cell-based, P. falciparum Indochina, OD700, 1 h, primary screen (AID 1154). As to conditions: P. falciparum Indochina infected RBC osmotic lysis, higher = more signal, called active from +8 up or from −8 down.
A short description of assay [14]: plasmodial surface anion channel blockers, osmotic lysis – cell-based, P. falciparum Indochina, OD700, 2 h, primary screen (AID 1155).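 Further: lysis reports solute entry through the parasite surface anion channel PSAC.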 The following applies: P. falciparum Indochina infected erythrocytes, higher = more signal, called active from +8 up or from −8 down.
Assay [15] in a line: changes in parasitized red cell lysis, either direction – P. falciparum Indochina, OD700, 3 h, PSAC antagonist project, primary screen (AID 1156). The following applies: P. falciparum-infected erythrocytes, osmotic lysis, higher = more signal, called active from +8 up or from −8 down.
A short description of assay [16]: plasmodial surface anion channel blockers, osmotic lysis – cell-based, P. falciparum Indochina, OD700, 18 h, primary screen (AID 1157). As to conditions: P. falciparum Indochina infected erythrocytes, osmotic lysis OD700, 18 h; higher = more signal, called active from +8 up or from −8 down.
Assay [17] can be described thus: S6 kinase pathway phospho-S6 level changes – cell-based, A549, cytoblot, luminescence, serum-stimulated, primary screen (AID 1158).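 Further: serum-stimulated A549 lung adenocarcinoma cells; signal is phosphorylated S6 detected by cytoblot immunostaining with HRP secondary.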 As to conditions: 5 h, higher = more signal.
Assay [18] addresses NADPH oxidase 2 (Homo sapiens) (UniProt P04839). Kind of assay: compounds shifting NOX2 Amplex Red fluorescence – cell-based, HEK293-NOX2, PMA-stimulated, NOX inhibitor project, primary screen (AID 1159). Further: test concentration not given here. The following applies: 45 min, higher = more signal, called active from +8 up or from −8 down.
Assay [19] has as its target NADPH oxidase 4 (Homo sapiens) (UniProt Q9NPH5). Kind of assay: compounds shifting NOX4 Amplex Red fluorescence – cell-based, HEK293-NOX4, tetracycline-induced, NOX inhibitor project, primary screen (AID 1160). As to conditions: HEK293-NOX4, Amplex Red H2O2 fluorescence, 45 min; higher = more signal, called active from +8 up or from −8 down.
Assay [20] deals with NADPH oxidase 5 (Homo sapiens) (UniProt Q96PH1). Kind of assay: compounds shifting NOX5 Amplex Red fluorescence – cell-based, HEK293-NOX5, NOX inhibitor project, primary screen (AID 1161). The following applies: HEK293-NOX5, ionomycin, 45 min, higher = more signal.

Structures are written as SMILES. Active and inactive are the calls of the source. Unless noted, how the calls were made is not given here.

NADPH oxidase 2 (Homo sapiens), sequence (P04839 whole entry, looked up): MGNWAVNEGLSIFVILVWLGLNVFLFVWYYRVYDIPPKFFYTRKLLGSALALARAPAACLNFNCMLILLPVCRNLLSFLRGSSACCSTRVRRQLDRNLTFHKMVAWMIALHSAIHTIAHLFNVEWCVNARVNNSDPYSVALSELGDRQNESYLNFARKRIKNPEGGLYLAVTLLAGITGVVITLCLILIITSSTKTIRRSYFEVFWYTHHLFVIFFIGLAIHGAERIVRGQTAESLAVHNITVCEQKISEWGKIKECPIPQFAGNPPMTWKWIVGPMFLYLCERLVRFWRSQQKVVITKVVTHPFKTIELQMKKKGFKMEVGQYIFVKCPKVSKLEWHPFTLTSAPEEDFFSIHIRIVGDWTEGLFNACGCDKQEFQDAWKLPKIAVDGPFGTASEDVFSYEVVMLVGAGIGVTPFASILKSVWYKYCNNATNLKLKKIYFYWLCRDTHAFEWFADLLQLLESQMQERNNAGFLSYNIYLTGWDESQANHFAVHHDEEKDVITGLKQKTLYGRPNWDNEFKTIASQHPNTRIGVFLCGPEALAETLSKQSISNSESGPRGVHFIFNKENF
NADPH oxidase 4 (Homo sapiens), sequence (Q9NPH5 whole entry, looked up): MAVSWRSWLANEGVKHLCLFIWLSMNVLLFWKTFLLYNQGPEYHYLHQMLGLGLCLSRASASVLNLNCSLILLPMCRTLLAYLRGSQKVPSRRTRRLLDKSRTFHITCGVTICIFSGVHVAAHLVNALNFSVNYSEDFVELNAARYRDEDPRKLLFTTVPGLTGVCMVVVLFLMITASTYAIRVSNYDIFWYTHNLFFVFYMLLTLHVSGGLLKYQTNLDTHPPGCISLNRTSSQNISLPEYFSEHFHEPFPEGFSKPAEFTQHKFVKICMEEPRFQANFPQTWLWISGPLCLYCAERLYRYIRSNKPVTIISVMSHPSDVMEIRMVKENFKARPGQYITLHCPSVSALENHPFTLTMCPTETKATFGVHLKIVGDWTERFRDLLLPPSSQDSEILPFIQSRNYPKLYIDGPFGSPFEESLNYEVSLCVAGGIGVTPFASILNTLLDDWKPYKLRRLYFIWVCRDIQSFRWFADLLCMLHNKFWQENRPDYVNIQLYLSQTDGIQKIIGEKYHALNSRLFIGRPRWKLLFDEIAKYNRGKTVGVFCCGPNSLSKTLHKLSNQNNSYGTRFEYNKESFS
Torsin-1A (Homo sapiens), sequence (O14656 whole entry, looked up): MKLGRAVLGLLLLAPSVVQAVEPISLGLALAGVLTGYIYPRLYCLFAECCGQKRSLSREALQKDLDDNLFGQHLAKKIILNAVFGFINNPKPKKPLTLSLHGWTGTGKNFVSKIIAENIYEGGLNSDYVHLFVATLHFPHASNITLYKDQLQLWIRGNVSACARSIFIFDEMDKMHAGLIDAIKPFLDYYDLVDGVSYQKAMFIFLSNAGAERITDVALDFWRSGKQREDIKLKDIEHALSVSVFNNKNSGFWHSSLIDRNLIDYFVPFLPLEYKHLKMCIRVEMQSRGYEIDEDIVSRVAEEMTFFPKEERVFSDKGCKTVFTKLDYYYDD
NADPH oxidase 5 (Homo sapiens), sequence (Q96PH1 whole entry, looked up): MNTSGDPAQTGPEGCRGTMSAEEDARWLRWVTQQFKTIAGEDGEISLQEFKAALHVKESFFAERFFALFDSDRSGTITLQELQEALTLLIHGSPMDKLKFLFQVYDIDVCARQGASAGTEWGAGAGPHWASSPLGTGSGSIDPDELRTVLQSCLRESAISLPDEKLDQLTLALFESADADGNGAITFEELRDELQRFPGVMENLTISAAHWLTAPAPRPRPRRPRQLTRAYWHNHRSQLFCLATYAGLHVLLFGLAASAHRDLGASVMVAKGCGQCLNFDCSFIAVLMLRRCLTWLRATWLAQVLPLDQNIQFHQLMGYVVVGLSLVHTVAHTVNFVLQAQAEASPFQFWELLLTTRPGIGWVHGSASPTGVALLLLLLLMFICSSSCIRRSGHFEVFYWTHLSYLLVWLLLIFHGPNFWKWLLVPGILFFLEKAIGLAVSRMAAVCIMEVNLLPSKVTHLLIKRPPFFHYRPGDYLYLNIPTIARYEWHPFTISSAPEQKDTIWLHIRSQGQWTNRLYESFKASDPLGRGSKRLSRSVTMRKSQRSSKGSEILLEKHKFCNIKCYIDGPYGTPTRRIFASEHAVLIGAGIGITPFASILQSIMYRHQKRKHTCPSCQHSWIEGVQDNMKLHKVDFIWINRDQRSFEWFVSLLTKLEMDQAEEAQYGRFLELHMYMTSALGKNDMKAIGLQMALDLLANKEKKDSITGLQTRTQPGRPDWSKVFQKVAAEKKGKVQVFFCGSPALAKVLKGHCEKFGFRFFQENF
Streptavidin (Streptomyces avidinii), sequence (P22629 whole entry, looked up): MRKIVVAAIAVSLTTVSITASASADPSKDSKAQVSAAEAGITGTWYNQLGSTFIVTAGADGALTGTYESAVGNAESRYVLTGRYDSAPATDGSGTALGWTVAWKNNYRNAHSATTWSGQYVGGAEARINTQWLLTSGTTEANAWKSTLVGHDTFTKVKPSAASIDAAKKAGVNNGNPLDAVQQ

As for `C=CCNC(=O)[C@@H]1[C@H]2C(=O)O[C@H](c3ccccc3)[C@H](c3ccccc3)N2[C@H](c2ccc(OCCO)cc2)[C@@]12C(=O)Nc1ccc(C#CCC(C(=O)OC)C(=O)OC)cc12`, the composite z-score in assay [1] was found to be 0.187; in [6], 0.316; in [7], 0.573; in the assay with Torsin-1A (Homo sapiens) [8], 0.309; with Torsin-1A (Homo sapiens) [9], 1.46; in assay [10] it was 1.49. In addition, the composite z-score in assay [12] was 0.0973. Further, the z-score was -3.86 (inactive) in [2]; 0.827 (inactive) in [3]; 0.488 (inactive) in assay [4]; -1.19 (inactive) in assay [5]; 1.13 (inactive) in [11]; 5.24 (inactive) in assay [13]. Also, the z-score is 1.59 (inactive) in assay [14]; 1.28 (inactive) in [15]; 0.653 (inactive) in [16]; -0.186 in assay [17]; 2.32 (inactive) in assay [18]; 0.186 (inactive) in assay [19]. In assay [20], the z-score is 0.236.

Regarding `O=C1C2C=CC(C(O)c3cccc4ccccc34)N(Nc3ccccc3F)C2C(=O)N1c1ccccc1` (stereo not given), the composite z-score was 0.115 in [1]; 1.66 in [6]; 0.103 in [7]; 1.44 with Torsin-1A (Homo sapiens) [8]; 0.993 in the assay with Torsin-1A (Homo sapiens) [9]; -0.458 in [10]. The composite z-score in [12] came to 0.419. In addition, the z-score in [2] was -0.586 (inactive); in assay [3], -0.732 (inactive); in [4], -0.62 (inactive); in assay [5], 0.276 (inactive); in assay [11] it was -0.875 (inactive); in assay [13] it was 3.49 (inactive). Further, the z-score in assay [14] is 1.34 (inactive); in assay [15], -0.481 (inactive); in [16], 1.05 (inactive); in assay [17] it was -0.607; in assay [18], -0.26 (inactive); in assay [19] it was -2.65 (inactive). Besides, in assay [20], the z-score was -1.21.

Consider `CC(C)NC(=O)[C@@]1(c2ccc([N+](=O)[O-])cc2)CC(=O)N(C2CCCCC2)[C@@H]1c1ccc(CO)cc1I`, for which the composite z-score was -0.0239 in assay [1]; -0.154 in assay [6]; 0.0497 in assay [7]; 0.0498 in the assay with Torsin-1A (Homo sapiens) [8]; 0.242 with Torsin-1A (Homo sapiens) [9]; -0.241 in assay [10]. Besides, in assay [12], the composite z-score was determined as 0.533. In addition, the z-score in assay [2] is -4.27 (inactive); in assay [3] it was 1.11 (inactive); in assay [4] it was 1.04 (inactive); in assay [5], -0.727 (inactive); in [11], 1.36 (inactive); in [13], 15.8 (active). Besides, the z-score is 2.08 (inactive) in assay [14]; 1.07 (inactive) in [15]; 0.966 (inactive) in [16]; -0.0892 in assay [17]; 0.824 (inactive) in assay [18]; -1.57 (inactive) in assay [19]. The z-score in assay [20] is 1.45.

As to `CC#CC(=O)Oc1ccccc1C=CC(=O)OCC`, the composite z-score in assay [1] was -0.0407; in [6], 0.066; in assay [7] it was -0.206; in the assay with Torsin-1A (Homo sapiens) [8], -0.402; in the assay with Torsin-1A (Homo sapiens) [9] it was 0.222; in assay [10] it was 0.0449. Further, the composite z-score in assay [12] was -0.0011. Besides, the z-score in assay [2] was -1.99 (inactive); in assay [3], -1.69 (inactive); in [4] it was -0.0696 (inactive); in [5], 1.7 (inactive); in [11], -0.158 (inactive); in assay [13] it was 8.09 (active). In addition, the z-score in assay [14] was 1.47 (inactive); in [15] it was 0.692 (inactive); in assay [16] it was 0.903 (inactive); in assay [17] it was -0.275; in assay [18], -0.405 (inactive); in assay [19] it was -0.806 (inactive). In [20], the z-score is 1.8.

On to `CCOC(=O)C1=CC[C@@H](c2ccccc2)N(S(=O)(=O)c2ccc(C)cc2)[C@H]1c1ccccc1C`, for which the composite z-score was 0.572 in assay [1]; 1.05 in assay [6]; -0.15 in assay [7]; 0.339 with Torsin-1A (Homo sapiens) [8]; 0.581 in the assay with Torsin-1A (Homo sapiens) [9]; -0.19 in assay [10]. The composite z-score in [12] was 0.589. Also, the z-score in assay [2] was -2.81 (inactive); in [3] it was -0.953 (inactive); in assay [4], 0.0707 (inactive); in assay [5], 0.285 (inactive); in assay [11], -0.36 (inactive); in assay [13] it was 1.57 (inactive). The z-score in assay [14] is 0.678 (inactive); in assay [15], -0.569 (inactive); in [16], 0.879 (inactive); in [17], -0.102; in [18], 0.515 (inactive); in assay [19], 0.226 (inactive). For the same compound, the z-score in assay [20] was 0.963.

Take `C=CCC(OC(C)=O)[C@@H]1[C@@H](N(Cc2ccc(-c3ccccc3)cc2)C(=O)Cc2ccc(OC)cc2)c2cc(OCCCO)ccc2N1C(=O)Cc1ccc2ccccc2c1` (stereo not given in full): the composite z-score in [1] is -0.263; in assay [6], 0.192; in assay [7], -0.0221; in the assay with Torsin-1A (Homo sapiens) [8], -0.921; with Torsin-1A (Homo sapiens) [9] it was 0.616; in assay [10], 0.412. Moreover, the composite z-score in [12] was -0.0654. For the same compound, the z-score in assay [2] is -1.45 (inactive); in [3] it was 0.294 (inactive); in assay [4], 0.745 (inactive); in assay [5] it was 0.358 (inactive); in [11], -0.59 (inactive); in assay [13], 0.747 (inactive). Besides, the z-score in assay [14] is 0.314 (inactive); in assay [15], 0.198 (inactive); in [16], 0.186 (inactive); in assay [17], -0.185; in assay [18], 0.304 (inactive); in assay [19], 1.09 (inactive). Also, the z-score in [20] was 1.35.

As to `COCCOC(=O)N1C(=O)[C@@]2(c3cc(C#CCC(C(=O)OC)C(=O)OC)ccc31)[C@H](C(=O)Nc1nc3ccccc3s1)[C@H]1C(=O)O[C@H](c3ccccc3)[C@H](c3ccccc3)N1[C@@H]2c1ccccc1OCCO`, the composite z-score in assay [1] amounted to 0.346; in assay [6] it was 0.487; in [7], 0.0711; in the assay with Torsin-1A (Homo sapiens) [8], 0.776; with Torsin-1A (Homo sapiens) [9] it was 0.456; in [10], 1.13. In addition, the composite z-score in assay [12] turned out to be 0.212. Moreover, the z-score in [2] is -3.81 (inactive); in assay [3], -1.12 (inactive); in assay [4], -0.141 (inactive); in assay [5], 0.401 (inactive); in assay [11], 0.275 (inactive); in assay [13], 11.2 (active). The z-score in [14] is 2.85 (inactive); in assay [15] it was 0.599 (inactive); in assay [16], 2.31 (inactive); in assay [17], 0.0413; in assay [18], 0.652 (inactive); in assay [19], 0.671 (inactive). The z-score in [20] was 0.234.
